Screens from PubChem.
Compounds with a hit are over-represented: about 11% of the library has one in this group of screens.
HCV inhibitor = HCV inhibition; Huh7.5.1 HCVcc-Cre infection, luciferase reporter, 44 h; Potency, µM (doses to about 41.8 µM), for inactives: at the highest dose activity change, negative = inhibition, actives largely listed as inhibitors; 340,000 tested, 3.4% active; note: % is set by controls: 0 for no effect and ±100 for the full control effect
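Cells seeded at 1,000/well and cultured 4 h, then compounds added followed by HCVcc-Cre virus (~0.5 moi). After 44 h further culture, luciferase substrate was added, plates held 15 min at room temperature, and luminescence read for 15 sec.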
VACV mCherry inh = inhibitors of vaccinia virus infection (mCherry reporter signal) | 310,000 tested, 0.63% active | Vaccinia virus mCherry reporter infection, fluorescence | Potency, µM (highest dose often 36.5 µM), for the others: at the highest dose activity change, negative = inhibition, actives largely listed as inhibitors; calls by dose curve; tested in A549 cells; note: % is set by controls: 0 for no effect and ±100 for the full control effect; nearly all actives have a fitted effect of over 35% in size
Pf growth 96h = inhibits malaria parasite growth, 96 h | P. falciparum luciferase reporter growth, 96 h | Potency, µM (doses to about 28.7 µM), for inactives: at the highest dose activity change, negative = inhibition, usual class: inhibitors | 320,000 tested, 6.9% active; note: % is set by controls: 0 for no effect and ±100 for the full control effect
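Infected RBCs, 2% Hct / 0.05% parasitemia final; luciferase-reporter P. falciparum; cpd 96 h, 37 C, 5% CO2; luciferase detection reagent; luminescence.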
Pf growth 48h = inhibits P. falciparum growth in the first generation, 48 h; P. falciparum luciferase growth in erythrocytes, 48 h; Potency, µM (titrated, usually from 28.7 µM), for the others: top-dose activity change, negative = inhibition, most hits filed as inhibitors; 310,000 tested, 5.9% active; AID 504832; note: % is set by controls: 0 for no effect and ±100 for the full control effect
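Parasite viability was followed by luminescence of a genomically integrated firefly luciferase. Cultures held 0.1% parasitemia at 2% hematocrit (final), incubated under 5% CO2 at 37 C.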
VACV Venus inh = inhibitors of vaccinia virus (Venus reporter); Vaccinia virus Venus reporter expression, fluorescence; Potency, µM (top dose mostly 36.5 µM), inactives show at the highest dose activity change, negative = inhibition, most hits filed as inhibitors; 330,000 tested, 0.46% active; calls by dose curve; tested in A549 cells; note: % is set by controls: 0 for no effect and ±100 for the full control effect; nearly all actives have a fitted effect of over 30% in size
NS1 function inh = influenza NS1 inhibition | Potency, µM (doses to about 46.1 µM), for the others: at the highest dose activity, positive = more growth | 270,000 tested, 0.4% active; calls by dose curve; note: actives are rising curves; nearly all actives have a fitted effect of over 50% in size
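A cell-based growth assay was used: compounds that relieve NS1-induced slow growth of budding yeast raise OD600. Assay medium was yeast nitrogen base with ammonium sulphate and -URA supplement, pH 6.0, with 2% galactose.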
HCV inh confirm = HCV inhibition, cherry-pick confirmation | AID 720575 | 640 tested, 78% active | HCVcc-Cre infectious virus cell assay, luciferase, inhibition | Potency, µM (series often up to 41.8 µM), for the others: at the highest dose activity, negative = inhibition, hits mostly inhibitors | shares compounds with HCV inhibitor; note: nearly all actives have a fitted effect of over 80% in size
HCV cytotox = host cell cytotoxicity counter-screen for HCV inhibitors | shares compounds with HCV inhibitor | HCV host cell line cytotoxicity counterscreen | Potency, µM (doses to about 41.8 µM), for the others: at the highest dose activity change, negative = cytotoxicity, actives largely listed as inhibitors | 640 tested, 22% active;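 note: 44 h compound exposure; % is set by controls: 0 for no effect and ±100 for the full control effect; nearly all actives have a fitted effect of over 55% in size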
* hit, by the source's call; i = inactive; ? = inconclusive; / = no result shown; [ ] = dose if it differs, or a comment. Unless noted, calls come from the whole dose curve; as a rule, active = well fitted curve in the direction sought with a large enough effect; inconclusive = small, poorly fitted or top-dose-only effect, or another doubt; inactive = no such curve, though single readings can be large; an effect the other way counts as inactive or inconclusive. Potency is the fitted concentration of half-maximal effect.

SMILES	HCV inhibitor	VACV mCherry inh	Pf growth 96h	Pf growth 48h	VACV Venus inh	NS1 function inh	HCV inh confirm	HCV cytotox
Cc1nc(-c2cnn(-c3ccccc3)c2)c2cc(C)oc2n1	7.1µM*	?	27%	-19%	-26%	-88%	16µM*	46%
O=C1CC(N2CCC(C(=O)N3CCCCC3)CC2)C(=O)N1 (stereo unspecified)	3%	/	15%	11%	-28%	-9%	/	/
Cc1sc(NC(=O)Cc2ccc3c(c2)OCO3)nc1-c1ccc2c(c1)CCN2C(=O)c1ccc(F)cc1	1.3µM*	i	5%	9.3µM*	-15%	17%	7.9µM*	-21%
O=[N+]([O-])c1cccc2ccc(/C=C/c3ccc(F)cc3)nc12	1µM*	?	-79%	?	-22%	5%	3.1µM*	-21%
O=C(c1ccccc1)N1CCC2(CC1)OCCO2	11%	-14%	32%	31%	-6%	0%	/	/
O=C(CCN1C(=O)COc2ccccc21)NCCN1CCOCC1	1%	-12%	-7%	3%	-8%	-10%	/	/
CCOc1cc(-c2noc(-c3ccncc3)n2)cc(Br)c1OC	?	/	?	13%	/	-10%	?	25%
Cc1ccc(C(=O)N/C(=C\c2ccco2)C(=O)NCCN2CCCCC2)cc1C	?	-10%	1%	12%	-13%	-2%	/	/
CCOc1ccccc1CN1CCNC(=O)C1CC(=O)NC1CCCCCC1 (stereo unspecified)	-8%	i[7.34 µM]	?	1%	-17%[7.34 µM]	-3%	/	/
Cc1nc2c(C)cccn2c1/C(O)=C1\C(=O)C(=O)N(CCN(C)C)C1c1cccs1 (stereo unspecified)	-1%	?	/	/	-11%	/	/	/
COc1ccc(Cl)cc1NC(=O)C(OC)c1ccccc1 (stereo unspecified)	6.3µM*	-10%	8%	-29%	-7%	-11%	20µM*	26%
O=S(=O)(c1cc(Cl)cc(Cl)c1)N1CCC2CC1c1cc(Cl)ccc12 (stereo unspecified)	-5%[8.37 µM]	-23%	/	/	11%	/	/	/
Cc1cc(S(=O)(=O)Nc2ccc3ccccc3c2)c(C)s1	?	/	/	-7%	/	-64%	22µM*	?
FCCCOc1ccc(-c2nccc(-c3ccc(F)cc3)n2)cc1	?	/	72%	2%	-17%	-5%	?	15%
CCC1CCCCN1C(=O)c1cc(COc2ccc3ncccc3c2)on1 (stereo unspecified)	3.2µM*	?	?	-14%	-5%	2%	1.8µM*	3.1µM*
O=C(Nc1ccc(S(=O)(=O)Nc2ccccc2)cc1)c1ccc(CN2CCOCC2)cc1	2.2µM*	/	32%	?	/	-4%	1.8µM*	-93%
O=C(NCCN1CCOCC1)c1ccccc1N1C(=O)[C@@H]2Cc3c([nH]c4ccccc34)C(c3ccccc3)N2C1=O (stereo partly specified)	-9%	-8%	?	?	10%	-19%	/	/
O=C(NC(NC(=S)Nc1ccccc1C(=O)O)C(Cl)(Cl)Cl)c1ccco1 (stereo unspecified)	8%	-9%	-30%	-3%	-4%	2%	/	/
O=C(Nc1cc(C(F)(F)F)ccc1N1CCCCC1)c1ccc(Br)o1	5µM*	/	?	?	/	-2%	14µM*	8%
CC(=O)N(C1CC(C)C(C#N)(C#N)C1(C#N)C#N)N(C)C (stereo unspecified)	6.3µM*	?	9%	0%	-12%	4%	-24%	25%
Cc1cccc(N2CCN(C(=O)CCN3C(=S)NC(C)(C)CC3C)CC2)c1C (stereo unspecified)	?	-21%	7%	?	-11%	/	/	/
CCOC(=O)C1=C(CC)Nc2ccccc2N=C1NC(=O)c1oc2ccccc2c1C	?	-16%	?	?	-6%	/	13µM*	2%
O=C(CN(Cc1ccccc1)C1=NCCS1)c1ccc(Cl)cc1	6.3µM*	/	?	-2%	/	-15%	8.9µM*	-7%
CCc1nc2ccc(C(=O)Nc3ccc(OC)c(OC)c3)cn2c1N(CC)CCOC	/	2%	/	/	-10%	/	/	/
CN(CCc1ccccc1)C(=O)c1ccc(NC(=O)Cc2cccc(NC(=O)C3CCN(C(=O)C4CCC4)CC3)c2)cc1	2%	i	/	/	-4%	/	/	/
SMILES	HCV inhibitor	VACV mCherry inh	Pf growth 96h	Pf growth 48h	VACV Venus inh	NS1 function inh	HCV inh confirm	HCV cytotox
Cc1cc(C)c(NC(=O)C2CCCN(S(=O)(=O)c3c(C)noc3C)C2)c(C)c1 (stereo unspecified)	/	-1%	/	/	-2%	/	/	/
C[C@@H](CN1C2=NC[C@H](C)N2C[C@H]1Cc1ccc(O)cc1)NC(=O)CCC1CCCCC1	10%	-13%	?	-14%	-2%	-2%	/	/
FC(F)(F)c1cccc(Cc2noc(CN3CCCCC3c3ccccn3)n2)c1 (stereo unspecified)	-7%	-8%	?	?	-5%	-1%	/	/
Clc1cccc(-c2cc3nc4c(c(N5CCOCC5)n3n2)CCCC4)c1	?	?	/	?	-26%	-68%	14µM*	-11%
O=C(Nc1ncc(Cc2ccc(SC(F)F)cc2)s1)c1ccccc1	?	?	?	-9%	-30%	28%	14µM*	28µM*
CCOc1cc(C(=O)Nc2ccc3nc(N4CCN(C)CC4)cc(C)c3c2)cc(OCC)c1OCC	/	i	/	/	-23%	/	/	/
O=C(Nc1ccc2c(c1)Cc1ccccc1-2)c1cccnc1	6.3µM*	/	63%	43%	/	-56%	-22%	-23%
C=CCNC(=S)N/N=C/c1ccc(C(F)(F)F)cc1	8.9µM*	/	?	?	/	/	8.9µM*	13µM*
CCc1ccc(S(=O)(=O)NCc2cccn2Cc2cccc(C)c2)cc1	/	-13%	/	/	4%	/	/	/
CCOC(=O)c1c(-c2ccccc2)oc2ccc(O)cc12	2.8µM*	/	65%	51%	/	-68%	14µM*	-30%
CCc1nnc(NC(=O)CN2CCN(Cc3ccccc3C)CC2)s1	-13%	-15%	-26%	0%	-6%	4%	/	/
CC(C)(C)NC(=O)c1ccnc(C(C)(C)C)c1	16%	/	-1%	/	/	0%	/	/
O=C(NCCCCc1ccccc1)c1cccc(NC(=O)c2ccccc2)c1	-60%	-5%	/	/	-26%	/	/	/
Cc1noc(/C=C/c2ccccc2F)c1S(=O)(=O)N1CCC(C(=O)N2CCN(C)CC2)CC1	4µM*	/	-20%	-1%	/	-10%	22µM*	?
COc1cc2c(cc1NC(=O)COC(=O)/C=C/c1ccc([N+](=O)[O-])cc1)oc1ccccc12	?	/	23%	8%	/	4%	?	23%
Nc1nnc(/C=C/c2ccccc2Cl)s1	9%	i	144%	109%	-4%	-3%	/	/
O=C(CCl)Nc1cc2[nH]c(=O)[nH]c2cc1Br	6.3µM*	?	7.4µM*	2.3µM*	?	/	16µM*	?
